# Experimental data as given in PubChem BioAssay.
# Unmarked numbers belong to inactive results. The source made the active and inactive calls. Cut-off read from the data, not from the text of the source, unless noted: active = inhibition above about 42%; inactive = the rest.
# Experiments:
# [1] = StAR promoter reporter inhibitors, counter-screen for LRH-1 inverse agonist project, cell-based, luminescence, high throughput (AID 651611; in the data active = inhibition above about 28%); details: StAR promoter luciferase reporter counterscreen, at 3.6 µM, stronger effect = higher value
# [2] = biological target: Nuclear receptor subfamily 5 group A member 2 (Homo sapiens) (UniProt O00482); assay: LRH-1 (NR5A2) inverse agonists, retest, confirmation, cell-based, luminescence (AID 651613); details: cell-based LRH-1 luciferase reporter, inverse agonism; at 3.6 µM; stronger effect = higher value;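 note: HEK293T cells co-transfected with LRH-1 and StAR promoter luciferase reporter; 0% = vehicle wells and 100% = parental cells lacking receptor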
# Nuclear receptor subfamily 5 group A member 2 (Homo sapiens), sequence (O00482 whole entry, looked up): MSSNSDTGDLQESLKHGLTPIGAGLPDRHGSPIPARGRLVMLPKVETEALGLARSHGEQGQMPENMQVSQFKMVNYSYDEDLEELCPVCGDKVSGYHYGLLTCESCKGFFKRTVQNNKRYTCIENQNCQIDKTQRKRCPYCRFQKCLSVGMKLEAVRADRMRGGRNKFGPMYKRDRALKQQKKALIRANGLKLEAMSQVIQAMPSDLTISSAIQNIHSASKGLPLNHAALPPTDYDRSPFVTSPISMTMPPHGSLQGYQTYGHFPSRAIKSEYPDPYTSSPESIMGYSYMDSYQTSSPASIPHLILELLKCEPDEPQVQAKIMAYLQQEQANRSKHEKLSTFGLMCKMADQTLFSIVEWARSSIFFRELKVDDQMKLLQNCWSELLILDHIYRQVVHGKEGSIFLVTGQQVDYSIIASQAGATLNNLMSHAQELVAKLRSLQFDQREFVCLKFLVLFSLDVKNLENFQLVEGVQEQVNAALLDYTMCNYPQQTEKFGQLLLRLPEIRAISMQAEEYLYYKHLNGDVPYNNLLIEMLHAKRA
# [3] = biological target: Steroidogenic factor 1 (Homo sapiens) (UniProt Q13285); assay: SF1 (NR5A1) inverse agonists, counter-screen for LRH-1 inverse agonist project, cell-based, luminescence, high throughput (AID 651614; in the data active = inhibition above about 44%;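 note: cells cotransfected with StAR promoter reporter and SF1 expression vector; 0% = vehicle on cells with receptor and 100% = vehicle on cells lacking receptor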); details: cell-based SF1 luciferase reporter, at 3.6 µM, stronger effect = higher value
# Steroidogenic factor 1 (Homo sapiens), sequence (Q13285 whole entry, looked up, the tested form may be a part): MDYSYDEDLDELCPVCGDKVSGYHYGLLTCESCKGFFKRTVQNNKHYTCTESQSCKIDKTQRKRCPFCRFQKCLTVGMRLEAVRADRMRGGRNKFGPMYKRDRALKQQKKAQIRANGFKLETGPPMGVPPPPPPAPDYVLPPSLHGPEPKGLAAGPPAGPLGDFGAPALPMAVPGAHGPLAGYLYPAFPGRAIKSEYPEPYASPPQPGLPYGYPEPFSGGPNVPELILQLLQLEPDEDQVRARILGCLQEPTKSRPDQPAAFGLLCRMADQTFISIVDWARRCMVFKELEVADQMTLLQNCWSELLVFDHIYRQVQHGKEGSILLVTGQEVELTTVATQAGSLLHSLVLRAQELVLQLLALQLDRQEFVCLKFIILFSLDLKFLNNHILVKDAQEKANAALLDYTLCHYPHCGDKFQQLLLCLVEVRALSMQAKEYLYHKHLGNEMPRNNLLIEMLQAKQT
# [4] = VP16 transactivation reporter inhibitors, counter-screen for LRH-1 inverse agonist project, cell-based, luminescence, high throughput (AID 651615; in the data active = inhibition above about 33%); details: Gal4-VP16 luciferase reporter cells, at 3.6 µM, stronger effect = higher value
Structure (SMILES),inhibition [1],inhibition [2],inhibition [3],inhibition [4]
Cc1c(C)c2ccc(OCC(=O)N3CCN(C(=O)C4COc5ccccc5O4)CC3)cc2oc1=O (stereo unspecified),14.4%,60.4% (active),59.1% (active),-17.1%
O=[N+]([O-])c1ccc(N2CCN(Cc3ccccc3)CC2)c2c1no[n+]2[O-],63.5% (active),57.3% (active),63.1% (active),25.3%
CCC(C)NC(=O)c1ccc2c(c1)N(Cc1ccccc1)C(=O)CS2 (stereo unspecified),7.12%,49.2% (active),51.5% (active),3.22%
COc1ccc(NC(=O)COC(=O)Cc2c[nH]c3ccccc23)cc1Cl,18.2%,40.9%,42.5%,-6.87%
CCOc1ccc(CCNC(=O)COC(=O)c2c(C)nn(-c3ccccc3)c2C)cc1OCC,3.09%,41.6% (active),28.1%,2.25%
CCN(CC)S(=O)(=O)c1cc(NC(=O)CCCOc2ccc(C(C)=O)cc2)ccc1C,2.6%,42.6% (active),19.8%,21.1%
COc1ccc(C(=O)N/N=C(\c2ccccc2)c2ccccn2)cc1,76.4% (active),80.3% (active),84.9% (active),60.4% (active)
CC(Nc1ncnc2sccc12)c1ccccc1 (stereo unspecified),25.8%,64.5% (active),64.9% (active),57.7% (active)
COc1ccc(NC(=O)COC(=O)CNC(=O)c2cc(OC)c(OC)c(OC)c2)cc1,8.08%,42.9% (active),50.5% (active),-7.21%
Cc1nn(CC(=O)NCCC2=CCCCC2)c(C)c1[N+](=O)[O-],17.5%,48.9% (active),41.5%,-0.8%
COc1cccc(-c2cc(C(=O)Nc3ccncc3)c3ccccc3n2)c1,9.54%,35.2%,39.4%,-5.71%
Cc1cccc2cc(C#N)c(SCC(=O)N3CC(=O)Nc4ccccc43)nc12,53.7% (active),23.3%,38.1%,38.5% (active)
CCCCCOc1ccc(NC(=O)CSc2cccc3cccnc23)cc1,-12.7%,42.7% (active),26.9%,-9.81%
Nc1nc2ccccc2n1/N=C/c1ccc([N+](=O)[O-])s1,-0.84%,61.2% (active),65.1% (active),-3.2%
Cc1nn(CC(=O)Nc2ccc3c(c2)OCCO3)c(C)c1[N+](=O)[O-],11.2%,62.3% (active),51.6% (active),10.4%
CCOc1ccc(NC(=O)CN2CCN(C3c4ccccc4-c4ccccc43)CC2)cc1,9.85%,66.5% (active),60.1% (active),-0.77%
O=C(CN1CCN(c2ccc([N+](=O)[O-])cc2)CC1)c1ccccc1,6.83%,60.3% (active),48.5% (active),9.99%
CN(C)c1cc[n+](Cc2c(Cl)cccc2Cl)cc1,7.95%,73.2% (active),68.2% (active),45.7% (active)
CC(=O)N1CCc2c(sc(NC(=O)Cc3ccccc3)c2C#N)C1,18.4%,64% (active),57.4% (active),-30.8%
CC(C)NC(=O)N1Cc2cc(C(=O)NC3CCCCC3)nc(-c3cccc(-c4cccnc4)c3)c2[C@@H]1CCO,27.6%,62.6% (active),62.5% (active),-0.48%
COc1ccccc1Cc1c(-c2ccc(OC)c(OC)c2)nc2c3ccccc3ccn12,8.86%,40.2%,32%,-1.36%
C=CCn1c(SCC(=O)Nc2ccccc2C)nc(O)cc1=O,9.34%,57.8% (active),52.2% (active),-13.2%
CC(=O)Nc1cccc(-c2cc(NC=O)c3ncc(-c4cccc(C(C)=O)c4)n3c2)c1,29.1% (active),57.6% (active),53.2% (active),-34.5%
CCCc1nnc(SCC(=O)Nc2ccc(C(=O)OCC)cc2)o1,5.44%,56.6% (active),60.7% (active),-15.5%
